54 compounds from paper PMC4336329 (PLoS ONE, 2015) can be followed below.

Hit rate of the full screen: of about 310,000 compounds, about 14,000 (4.5%) showed an effect of 50% or more. The effect is printed as a negative number. What follows is part of a selection rich in strong results, with near analogues and random picks from the rest.
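Note: peak tail current of the secondary pulse compared with the same well before compound.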

human ether-à-go-go-related gene (hERG) potassium channel, sequence (Q12809 whole entry, looked up): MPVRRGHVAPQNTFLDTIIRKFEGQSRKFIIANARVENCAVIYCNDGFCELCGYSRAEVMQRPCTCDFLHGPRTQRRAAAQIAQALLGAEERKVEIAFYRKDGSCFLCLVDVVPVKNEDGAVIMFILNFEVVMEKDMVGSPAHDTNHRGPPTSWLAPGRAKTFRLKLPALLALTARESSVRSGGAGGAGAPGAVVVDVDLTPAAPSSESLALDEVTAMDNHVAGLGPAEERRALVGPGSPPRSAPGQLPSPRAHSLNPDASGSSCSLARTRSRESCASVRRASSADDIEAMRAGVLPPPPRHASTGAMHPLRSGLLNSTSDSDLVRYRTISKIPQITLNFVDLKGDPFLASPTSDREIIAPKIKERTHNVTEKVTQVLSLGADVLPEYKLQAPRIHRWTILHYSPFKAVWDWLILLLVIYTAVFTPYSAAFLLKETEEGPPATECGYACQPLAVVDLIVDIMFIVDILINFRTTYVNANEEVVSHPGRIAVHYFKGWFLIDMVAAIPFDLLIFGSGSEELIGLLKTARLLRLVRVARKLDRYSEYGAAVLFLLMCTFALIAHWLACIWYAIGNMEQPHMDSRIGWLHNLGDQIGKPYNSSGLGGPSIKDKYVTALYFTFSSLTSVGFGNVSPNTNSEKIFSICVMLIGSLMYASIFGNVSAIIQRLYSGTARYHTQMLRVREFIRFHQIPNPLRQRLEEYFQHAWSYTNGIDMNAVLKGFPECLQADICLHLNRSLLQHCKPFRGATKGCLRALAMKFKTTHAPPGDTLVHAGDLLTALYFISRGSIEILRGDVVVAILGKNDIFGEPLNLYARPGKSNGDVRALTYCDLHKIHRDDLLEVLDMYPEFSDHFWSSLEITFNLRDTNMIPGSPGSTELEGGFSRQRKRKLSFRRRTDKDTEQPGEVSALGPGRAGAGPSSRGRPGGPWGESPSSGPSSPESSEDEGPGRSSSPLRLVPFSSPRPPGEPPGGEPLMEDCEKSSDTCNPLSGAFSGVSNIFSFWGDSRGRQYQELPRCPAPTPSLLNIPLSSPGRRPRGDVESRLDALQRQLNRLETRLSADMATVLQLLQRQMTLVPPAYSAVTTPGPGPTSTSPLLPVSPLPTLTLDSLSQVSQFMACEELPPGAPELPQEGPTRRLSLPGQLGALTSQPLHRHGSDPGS

The test concerns the target human ether-à-go-go-related gene (hERG) potassium channel (human, UniProt Q12809). Nature of the test: primary screen, population patch clamp on CHO cells stably expressing hERG; higher = less effect of the substance.
With `Cc1nn(CC(=O)N2CCN(S(=O)(=O)c3ccccc3)CC2)c(C)c1[N+](=O)[O-]`, the “hERG current change (%, negative = inhibition) at 10uM” value is reported as -10%.

With `O=C(CCNC(=O)c1ccco1)Nc1ccc(OC(F)F)cc1`, the “hERG current change (%, negative = inhibition) at 10uM” value was found to be -23.8%.

For the compound `OCc1ccccc1CN1CCCCCC1`, the “hERG current change (%, negative = inhibition) at 10uM” value is recorded as -9.62%.

For `Cc1ccccc1NC(=O)C[n+]1cc(-c2ccccc2)n2c1CCC2.[Cl-]`, the “hERG current change (%, negative = inhibition) at 10uM” value is recorded as 12.9%.

For `COc1ccc(OCC(O)Cn2c(Br)nc3c2c(=O)[nH]c(=O)n3C)cc1` (stereo not drawn), the “hERG current change (%, negative = inhibition) at 10uM” value was -12.6%.

For `O=C(/C=C/c1ccccc1Cl)N1CCN(c2ncccn2)CC1`, the “hERG current change (%, negative = inhibition) at 10uM” value is reported as -32.4%.

As to `COc1cc(CNCC(C)C)c(Br)cc1OCC(=O)NCc1ccccc1`, the “hERG current change (%, negative = inhibition) at 10uM” value is recorded as -10.7%.

Turning to `CCCNC(=O)CCc1c(C)nc2c(c(C)nn2-c2ccc(C)cc2)c1C`, the “hERG current change (%, negative = inhibition) at 10uM” value is recorded as -0.266%.

`CCc1ccc(C(=O)COC(=O)CNC(=O)c2ccco2)cc1`: the “hERG current change (%, negative = inhibition) at 10uM” value was determined as -18.2%.

In the case of `CCN(CC)S(=O)(=O)c1ccc(NS(=O)(=O)c2cccc(C)c2)cc1`, the “hERG current change (%, negative = inhibition) at 10uM” value is recorded as -20.4%.

Regarding `COc1cccc(C2C(C(=O)c3cc4ccccc4o3)=C(O)C(=O)N2CCN(C)C)c1OC` (stereo not drawn), the “hERG current change (%, negative = inhibition) at 10uM” value amounted to 0.215%.

Consider `OC(C#CCN1CCCC1)(c1ccccc1)c1cccc(F)c1` (stereo not drawn), for which the “hERG current change (%, negative = inhibition) at 10uM” value was -16.7%.

Turning to `COc1ccc(N/C=C/C(=O)c2cc(OC)c(OC)c(OC)c2)cc1`, the “hERG current change (%, negative = inhibition) at 10uM” value worked out at -8.76%.

With `CCn1c(CNC(=O)c2cccs2)n[nH]c1=S`, the “hERG current change (%, negative = inhibition) at 10uM” value is 3.27%.

In the case of `CCOC(=O)N1CCC(n2c(SCC(=O)NCCC3=CCCCC3)nc3ccccc3c2=O)CC1`, the “hERG current change (%, negative = inhibition) at 10uM” value is recorded as -59.3%.

Consider `O=C(Nc1ccccc1)N1CCC(n2c(=O)[nH]c3ccccc32)CC1`, for which the “hERG current change (%, negative = inhibition) at 10uM” value worked out at -8.18%.

Regarding `NNC(=O)CN1C(c2ccc(Br)cc2)=Nc2ccc(Br)cc2C1c1ccccc1` (stereo not drawn), the “hERG current change (%, negative = inhibition) at 10uM” value is -30.8%.

As for `Cn1c(=O)c2c(nc(SCc3cccnc3)n2Cc2ccc(F)cc2)n(C)c1=O`, the “hERG current change (%, negative = inhibition) at 10uM” value is listed as -30.7%.

On to `CCOc1ccc(-n2cnnn2)cc1S(=O)(=O)NCc1ccccc1`, for which the “hERG current change (%, negative = inhibition) at 10uM” value is reported as -71%.

As for `C=CCc1cccc(CNc2nc3ccccc3n2CCN2CCOCC2)c1O`, the “hERG current change (%, negative = inhibition) at 10uM” value is on record as -6.61%.

For `CCOC(=O)C1(Cc2ccc(OC)cc2)CCN(C(=O)CCn2cccn2)CC1`, the “hERG current change (%, negative = inhibition) at 10uM” value is -7.25%.

For the compound `COc1ccc(C(=O)N2CCN(C(=O)Cc3ccccc3)CC2)cc1OC`, the “hERG current change (%, negative = inhibition) at 10uM” value is recorded as 5.3%.

In the case of `O=C(NC(=O)c1ccccc1)OCC1CCCN2CCCCC12` (stereo not drawn), the “hERG current change (%, negative = inhibition) at 10uM” value is reported as -56.7%.

Turning to `COc1cccc(/C=N/NC(=O)CC2C(=O)NN=C2C)c1OC` (stereo not drawn), the “hERG current change (%, negative = inhibition) at 10uM” value was 2.5%.

Take `O=C(NCC(c1ccco1)N1CCc2ccccc2C1)c1cccc([N+](=O)[O-])c1` (stereo not drawn): the “hERG current change (%, negative = inhibition) at 10uM” value is -67.2%.

On to `CCCCOC(=O)c1ccc(NC(=O)C(=O)NCCN(CC)CC)cc1`, for which the “hERG current change (%, negative = inhibition) at 10uM” value was -73.2%.

As for `O=C(NCc1cccnc1)c1ccc(=O)oc1`, the “hERG current change (%, negative = inhibition) at 10uM” value is -8.85%.

Turning to `CS(=O)(=O)NNC(=O)Cn1nnc(-c2ccc(OCc3ccccc3Cl)cc2)n1`, the “hERG current change (%, negative = inhibition) at 10uM” value is given as 18%.

For `OCC1(Cc2ccccc2C(F)(F)F)CCN(Cc2ccccc2)CC1`, the “hERG current change (%, negative = inhibition) at 10uM” value is -41.3%.

Consider `COC(=O)CSc1nc2nc(C)cc(C)n2n1`, for which the “hERG current change (%, negative = inhibition) at 10uM” value is 4.29%.

Consider `CCCc1ccc2oc(C(=O)N(Cc3ccncc3)CC3CCCO3)c(C)c2c1` (stereo not drawn), for which the “hERG current change (%, negative = inhibition) at 10uM” value was -71.6%.

As for `O=C(COc1ccc(Br)cc1)N1CCN(C2CCCC2)CC1`, the “hERG current change (%, negative = inhibition) at 10uM” value is -63.6%.

`O=C(Nc1ccccc1C(=O)N1CCCCC1)c1cc(F)c(F)cc1Cl`: the “hERG current change (%, negative = inhibition) at 10uM” value is on record as 1.47%.

For `O=C(NCc1ccc(F)cc1)c1c2c(nc3ccccc13)CCC2`, the “hERG current change (%, negative = inhibition) at 10uM” value is -21.1%.

Consider `CCn1ccnc1CN1CCCC(C(=O)c2cccc(C(F)(F)F)c2)C1` (stereo not drawn), for which the “hERG current change (%, negative = inhibition) at 10uM” value is -31.1%.

`O=C(CCN1CCCCCC1)Nc1ccc2c(c1)OCCO2.O=C(O)C(=O)O`: the “hERG current change (%, negative = inhibition) at 10uM” value is given as -1.98%.

As to `Cc1ccc(N(CC(O)CN2CCCCC2)S(=O)(=O)c2ccccc2[N+](=O)[O-])cc1` (stereo not drawn), the “hERG current change (%, negative = inhibition) at 10uM” value is listed as -70.9%.

On to `COc1ccc(N2CCN(C(=O)CC34CC5CC(CC(C5)C3)C4)CC2)c([N+](=O)[O-])c1`, for which the “hERG current change (%, negative = inhibition) at 10uM” value is on record as 0.229%.

For the compound `CCCOC(=O)c1ccc(-[n+]2c(-c3ccccc3)cc(-c3ccccc3)cc2-c2ccccc2)cc1.[O-][Cl+3]([O-])([O-])[O-]`, the “hERG current change (%, negative = inhibition) at 10uM” value is -77.2%.

Turning to `COc1cccc(C(=O)N2CCN(Cc3cccc(F)c3)CC2)c1.O=C(O)C(=O)O`, the “hERG current change (%, negative = inhibition) at 10uM” value came to -7.48%.

On to `Cn1c(=O)c2c(SCc3ccccn3)nc(CC(C)(C)C)nc2n(C)c1=O`, for which the “hERG current change (%, negative = inhibition) at 10uM” value is on record as -79.4%.

In the case of `COc1c2ccccc2c(OC)c2ccccc12`, the “hERG current change (%, negative = inhibition) at 10uM” value is listed as 12.9%.

Regarding `O=C(NCc1ccccc1)c1cc(S(=O)(=O)N2CCCCC2)ccc1N1CCOCC1`, the “hERG current change (%, negative = inhibition) at 10uM” value is -20.1%.

On to `COc1cccc(OCC(O)CN2CCN(c3ccccn3)CC2)c1.Cl` (stereo not drawn), for which the “hERG current change (%, negative = inhibition) at 10uM” value is reported as -12.7%.

Turning to `c1ccc(N2CCN(Cc3nc4ccccc4[nH]3)CC2)nc1`, the “hERG current change (%, negative = inhibition) at 10uM” value is recorded as 9.64%.

As for `O=C(Nc1ccc(-n2cccn2)cc1)C1CCN(Cc2ccsc2)CC1`, the “hERG current change (%, negative = inhibition) at 10uM” value is -81.1%.

As for `O=C(COc1ccc(C(=O)c2ccccc2)cc1)NC1CCCCCC1`, the “hERG current change (%, negative = inhibition) at 10uM” value was determined as -21.9%.

For the compound `O=C1OC(N2CCN(C/C=C/c3ccccc3)CC2)c2ccccc21` (stereo not drawn), the “hERG current change (%, negative = inhibition) at 10uM” value is listed as 9.57%.

With `CCOC(=O)C1CCN(CC(C)(C)NS(=O)(=O)c2ccc(C)cc2)CC1`, the “hERG current change (%, negative = inhibition) at 10uM” value is -4.95%.

For `CC1CCCCN1CCNC(=O)c1ccc2c(=O)n(Cc3ccc(Cl)cc3)c(=S)[nH]c2c1` (stereo not drawn), the “hERG current change (%, negative = inhibition) at 10uM” value was -50.9%.

`Nc1ccc(Oc2ccc([N+](=O)[O-])cc2[N+](=O)[O-])cc1`: the “hERG current change (%, negative = inhibition) at 10uM” value is reported as -37.7%.

In the case of `CCOC(=O)CNC(=O)c1sc(NC(=O)c2cccc(F)c2)nc1C`, the “hERG current change (%, negative = inhibition) at 10uM” value is reported as -0.522%.

Take `O=C(O)c1nc(-c2ccccc2)n(-c2ccccc2)n1`: the “hERG current change (%, negative = inhibition) at 10uM” value is reported as 4.87%.

As for `COc1ccc(-c2nc(CN3CCN(Cc4ccccc4)CC3)c(C)o2)cc1`, the “hERG current change (%, negative = inhibition) at 10uM” value is reported as -42.2%.
